Compound activity deposited in PubChem by National Center for Advancing Translational Sciences (NCATS).
S2 tox = Viability Counterscreen for Primary qHTS for Inhibitors of ATXN expression; Potency, µM (highest dose often 56.7 µM), usual class: cytotoxic; S2 cells (HEK-293 line with an ATXN2-luciferase reporter) viability, CellTiter-Fluor protease fluorescence, 24 h; 400,000 compounds, 0.49% hits; AID 651635, 2014; also: nearly all actives have a fitted effect of over 40% in size
KB-3-1 cytotox = qHTS assay for MDR1-selective chemotherapeutics: Primary screen using the parental adenocarcinoma cell KB-3-1 | KB-3-1 viability, CellTiter-Glo ATP luminescence, 72 h | Potency, µM (doses to about 46.1 µM), hits mostly cytotoxic | 400,000 compounds, 1.4% hits; also: % is scaled to controls: 0 for no effect and ±100 for the full control effect; nearly all actives have a fitted effect of over 60% in size
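Cytotoxicity measured as CellTiter-Glo luminescence after 72 h at 37 C. Compound titrations were pinned onto drug-naive KB-3-1 parental adenocarcinoma cells grown in DMEM with 10% FBS, and normalized data fitted to concentration-response curves.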
ATXN2 expr inh = Primary qHTS for Inhibitors of ATXN expression; 360,000 compounds, 0.72% hits; HEK-293 ATXN2-luciferase reporter, luminescence, 24 h; Potency, µM (series often up to 57 µM), inactives show top-dose activity change, negative = inhibition, usual class: inhibitors; also: % is scaled to controls: 0 for no effect and ±100 for the full control effect; nearly all actives have a fitted effect of over 55% in size
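qHTS (up to 57 uM final) was run with 24 h compound exposure of reporter cells at 37 °C. Each well was multiplexed: SteadyGlo luminescence measured ATXN2-luciferase expression after a fluorogenic Gly-Phe-AFC viability readout (25 uM final).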
KB-V1 MDR tox = qHTS assay for MDR1-selective chemotherapeutics: Primary screen using the drug-selected MDR subline cells KB-V1. 400,000 compounds, 3.4% hits. Potency, µM (doses to about 46.1 µM), actives largely listed as cytotoxic. KB-V1 MDR cells viability, CellTiter-Glo, 72 h. AID 1347076, 2019; also: % is scaled to controls: 0 for no effect and ±100 for the full control effect; nearly all actives have a fitted effect of over 60% in size
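Cytotoxicity toward P-gp-expressing KB-V1 cells was determined as loss of CellTiter-Glo luminescence after 72 h at 37 degrees C. Compounds were tested in quantitative HTS format across a concentration range, with curves fitted to normalized data.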
HepG2 tox = qHTS for Inhibitors of TGF-b: Cytotox Counterscreen; HepG2 CAGA-GFP viability, ATP luminescence, 18 h; Potency, µM (highest dose often 46.1 µM), inactives show at the top dose activity change, negative = cytotoxicity, hits mostly cytotoxic; 410,000 compounds, 0.76% hits; AID 588856, 2011
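CellTiter-Glo luminescence gave cytotoxicity after 18 hours at 37 degrees C. The cells were HepG2 CAGA-GFP in 1% FBS DMEM, stimulated with 500 pg/mL TGF-beta after compound addition. %Activity was normalised to no-cell wells (complete cell-killing) and DMSO (no toxicity), and curves were fitted and classified.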
TGFb inhibitor = qHTS for Inhibitors of TGF-b; 410,000 compounds, 1.2% hits; HepG2 CAGA-GFP TGF-b/SMAD3 reporter, GFP fluorescence, 18 h; TGF-beta stimulated, 500 pg/mL final; Potency, µM (titrated, usually from 46.1 µM), for the others: top-dose activity, negative = inhibition, hits mostly inhibitors; also: % is scaled to controls: 0 for no effect and ±100 for the full control effect; nearly all actives have a fitted effect of over 65% in size
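HEPG2 CAGA-GFP reporter cells (1000/well, DMEM with 1% FBS) received compounds, then recombinant TGF-beta at 500 pg/mL final for 18 hours at 37 degrees C. Per-cell GFP summed per well was normalised to unstimulated and stimulated DMSO controls before curve fitting.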
* hit, by the source's call; i = inactive; ? = inconclusive; . = no result shown. Only some compounds are listed: those with a hit (about 5.9% of all), similar ones and a draw of the others. Calls follow the shape of the dose curve; as a rule, active = well fitted curve in the direction sought with a large enough effect; inconclusive = small, poorly fitted or top-dose-only effect, or another doubt; inactive = no such curve, though single readings can be large; an effect the other way counts as inactive or inconclusive. Potency is read from the fitted curve at half-maximal effect.

SMILES | S2 tox | KB-3-1 cytotox | ATXN2 expr inh | KB-V1 MDR tox | HepG2 tox | TGFb inhibitor
CCCc1cc(C(=O)N/N=C/c2ccc(C)o2)c2ccccc2n1 | i | ? | -13% | ? | 6% | 0%
COc1ccc(S(=O)(=O)N(CC(=O)N2CCOCC2)Cc2ccccc2)cc1C | i | i | -5% | 2.9µM* | -17% | 2%
COc1ccc(CC(=O)NCCc2sc(-c3ccc(Cl)cc3)nc2C)cc1OC | ? | i | -16% | i | -21% | 7.9µM*
O=C(NCCc1csc(-c2cccnc2)n1)c1cccc(C(F)(F)F)c1 | i | ? | -23% | 9.2µM* | -36% | -13%
CC(=O)c1ccccc1NS(=O)(=O)c1c(C)nn(-c2ccccc2)c1C | i | i | 2% | 9.2µM* | -18% | 1%
Cc1ccc(-c2csc3ncnc(Sc4nnnn4C4CC4)c23)cc1 | . | ? | . | i | 1% | 25%
COc1ccccc1NC(=O)CSc1ncn(-c2ccccc2)n1 | i | i | 3% | 16µM* | 2% | -1%
Cc1cccc(-n2ccnc2SCC(=O)Nc2cc(C)on2)c1 | i | i | -8% | i | 0% | -1%
COc1ccc(OC)c(-c2cc(-c3cccnc3)nc(N)c2C#N)c1 | i | 2.1µM* | -1% | 2.6µM* | 15% | 13%
CC(CN1CCCCC1)NC(=O)c1scnc1-c1ccccc1 (stereo not given) | i | i | 5% | i | -6% | 4%
COc1ccc(CCNC(=O)c2cc(-c3ccc(C)cc3)nc3n[nH]c(-c4ccc(F)cc4)c23)cc1OC | i | i | -18% | i | -18% | 5%
COC(=O)[C@@]1(Cc2ccc(F)cc2)[C@H]2c3cc(C(=O)N(C)C)n(CCCNc4ncc(C(F)(F)F)cc4Cl)c3C[C@H]2CN1C(=O)c1ccccc1 | ? | ? | 0% | 18µM* | . | .
O=c1c(-c2cc(-c3ccccc3)nc3c2COc2ccc(Cl)cc2-3)coc2ccccc12 | i | i | -7% | ? | -32% | 0%
CCN(c1ccccc1)S(=O)(=O)c1ccc(C(=O)N(CCCN(C)C)c2nc3cc4c(cc3s2)OCO4)cc1 | i | i | ? | i | -108% | 22µM*
CCCc1sc(N/N=C/c2ccccn2)nc1-c1ccc(Br)cc1 | . | ? | 2.8µM* | ? | -17% | ?
CCOc1ccc(NCc2cccn2-c2nnc(N3CCC(C(=O)NCCc4ccc(OC)c(OC)c4)CC3)s2)cc1 | . | . | . | . | -30% | .
Cc1ccc(Cc2nc3ccccc3nc2SCC(=O)N2CCCc3ccccc32)cc1 | . | . | . | . | 3% | -1%
O=c1cc(CSc2nnc(Nc3ccccc3F)s2)nc2sccn12 | ? | ? | ? | 16µM* | -15% | -21%
CCN(CC(=O)Nc1ccc2c(c1)OCCO2)C(=O)/C=C/c1ccc([N+](=O)[O-])cc1 | ? | i | 6% | 21µM* | -5% | -5%
Cc1ccc(NC(=O)c2ccc(S(=O)(=O)N3CCOCC3)cc2)cc1 | i | i | 21% | i | -2% | -16%
Cc1nn(Cc2ccccc2)c(Cl)c1C(=O)NCc1ccc(C)n1C | ? | i | -1% | 15µM* | 0% | -4%
Cc1ccc2ncc(C(=O)Nc3ccc(F)cc3F)c(=O)n2c1 | i | i | 11% | i | -23% | -15%
CCn1c(-c2ccccc2F)nc2cc(NC(C)=O)cc(C(=O)N3CCC[C@H]3C(=O)OC)c21 | i | . | . | . | . | .
CC1C(c2ccccc2)N(C)C(c2ccccc2)CC1(O)c1ccccc1 (stereo not given) | ? | i | ? | i | 22µM* | ?
CCc1ccccc1N(C)S(=O)(=O)c1ccc2[nH]cc(C(=O)NCCOC)c(=O)c2c1 | . | i | . | i | -16% | 0%
COc1ccc2cc(CNCc3ccccc3C(F)(F)F)c(N3CCCC(CO)C3)nc2c1 (stereo not given) | i | . | . | . | . | .
